Screening data deposited in PubChem BioAssay by Broad Institute.
Many of the other results were omitted from the sample, so hits are more common in it than they were.
Tg IFNy HTS: T. gondii growth inhibition under IFN-gamma. Toxoplasma gondii growth in IFN-gamma-treated host cells; stronger effect = lower value. activity change, negative = inhibition, % (no concentration beside the values). 3.8% of 69,000 active; in the data active = activity change below about -70%, passing the limit was not always enough;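 note: host cells are HeLa cells infected with Toxoplasma gondii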
Numbers stand for hits; i = inactive; ! = not active in a repeat.

SMILES	Tg IFNy HTS
COc1ccc(C(=O)NCCc2sc(-c3ccc(OC)c(OC)c3)nc2C)cc1	i
COc1cc(O)c(C(=O)c2ccccc2)cc1O	i
CCOC(=O)CC1(NC(=O)N2CCC3(CC2)Nc2cc(OC)ccc2-n2cccc23)CCCCC1	i
O=C(O)CCSc1nc2ccccc2s1	i
COc1ccc(-n2nc(C(=O)O)nc2C)cc1	i
Fc1ccc(CSc2nc(Nc3ccc(F)c(F)c3)c3ccccc3n2)cc1	-80
O=C(c1c(O)cccc1O)N1CCC(c2cc(Cc3ccccc3)[nH]n2)CC1	i
CCCn1ncnc1C(C)NC(=O)COc1c(C)ccc(C)c1C (stereo unspecified)	i
CC[C@H](C)[C@@H]([C@@H](CC(=O)N1CCC[C@H]1[C@H](OC)[C@@H](C)C(=O)N[C@@H](Cc1ccccc1)c1nccs1)OC)N(C)C(=O)[C@@H](NC(=O)[C@H](C(C)C)N(C)C)C(C)C	-83.8
COc1ccc2oc(=O)c(C(=O)Nc3c(C)n(C)n(-c4ccccc4)c3=O)cc2c1	i
O=C(NC[C@@H]1OC[C@@H]2CCN(Cc3ccsc3)C[C@H]21)c1ccco1	i
O=C(C1CCOC1)N1Cc2nccn2CC(CN2CCCC2)C1 (stereo unspecified)	i
Cc1nn(CC(=O)Nc2ccc(N3CCOCC3)cc2)c(C)c1Br	i
C=CCN1CC2(CCN(Cc3cccnc3)CC2)OCC1=O	i
COCCN1CCN(c2nc(C3CCCC3)nc3c2cnn3C)CC1	i
CCc1nn(C)c(Cl)c1CN1CC2(CCNCC2)CC1C(=O)O (stereo unspecified)	i
O=C1NC(=Nc2ccc(Cl)cc2)SC1Cc1ccccc1 (stereo unspecified)	-92
Cc1ccccc1NC(=O)CN(c1cc(Cl)ccc1C)S(C)(=O)=O	i
COc1ccc(S(=O)(=O)N2CCC3(CC2)C(=O)N(C)CCN3Cc2ccccc2)cc1	i
C=CCNc1nc(C2(c3ccccc3)CCCC2)cs1	i
CCN1C(=O)N(Cc2cccc(OC)c2)C(=O)C12CCN(Cc1ccc(N3CCCC3)cc1)CC2	i
CCOC(=O)C1CCN(C(=O)c2nn(-c3ccccc3)nc2C)CC1	i
Cc1cc(S(=O)(=O)Nc2ccc3c(c2)CCC(=O)N3CC(C)C)ccc1F	-97
C[C@@H]1CN([C@H](C)CO)S(=O)(=O)c2ccc(C#CCC3CCCC3)cc2O[C@@H]1CN(C)C(=O)c1cnccn1	i
Cc1nn(C(=O)c2cc3c(s2)CCCC3)c(-c2ccccc2)c1Sc1ccccc1	i
SMILES	Tg IFNy HTS
COc1ccc2cc(CN(CCO)C(=O)[C@@H]3C[C@@H]4C=C[C@H]3C4)c(=O)[nH]c2c1	i
Cc1cccc(C)c1NC(=O)C(=O)NCCc1csc(-c2ccc(F)cc2)n1	-78
Cc1ccc(CN2C[C@@H]3c4nc(N(C)C)ncc4CS(=O)(=O)[C@H]3C2)cc1	i
CN(C)c1cc(CN(C)S(=O)(=O)c2ccccc2Cl)nc(C2CCNCC2)n1	i
CCc1ccc(CNC(=O)c2nc(Nc3cccc(C)c3)c3ccccc3n2)cc1	-98
CCN(CC)CCCNC(=O)c1ccc2ccc(N3CCC(C)CC3)n2c1	i
O=C(O)c1ccc2nc(-c3ccccn3)[nH]c2c1	i
CCN1CCC2(CN(c3ncccn3)CC23CCN(Cc2ccccn2)CC3)C1=O (stereo unspecified)	i
C/C=C/c1ccc(C2[C@H]3CNC[C@@H]2N3C(=O)NC2CCCCC2)cc1 (stereo partly specified)	-76!
O=C1NCCN(C(=O)c2ccc(Cn3cnnn3)cc2)C1c1cccc(F)c1 (stereo unspecified)	i
C=CCN(Cc1ccccc1C)Cc1ccccc1O	i
CN(Cc1ccccc1-n1cccn1)C(=O)c1cn2ccccc2n1	i
O=C(Nc1ccc(Cl)cc1)Nc1ccno1	i
CCN1C(=O)N(Cc2cccc(OC)c2)C(=O)C12CCN(Cc1cc3ccccc3s1)CC2	-90
Cc1ccc(NC(=O)N2CCn3cnc(COCC4CC4)c3C2)cc1	i
Cn1ccc2c(-c3ccc(C(=O)O)cn3)ccnc21	i
CSc1cccc(NC(=O)c2cncc(NS(=O)(=O)c3ccc(C)cc3C)c2)c1	i
Cn1c(=O)c2c(nc(SCCN3CCCCC3)n2C)n(C)c1=O	i
CCOc1ccc(Nc2nc(-c3nnc(-c4ccc(OC)cc4)o3)nc3ccccc23)cc1	i
COC(=O)Nc1cc(C)n(-c2ccccc2)n1	i
Cc1nsc(NC(=O)N2CCC(C(O)c3ccccn3)CC2)n1 (stereo unspecified)	i
COCC(=O)N1CCN(Cc2csc(C)n2)c2nc(C)ccc2C1	i
CC(C)(C)N=C1Nc2ncccc2NC12CCN(C(=O)c1cc(-c3cccs3)[nH]n1)CC2	i
Cc1cccc(NC(=O)CN2C(=O)CCc3cc(S(=O)(=O)N4CCCCC4C)ccc32)c1C (stereo unspecified)	i
CC(CCNC(=O)C(C)n1c2ccccc2c2cnn(C)c(=O)c21)N1CCCC1 (stereo unspecified)	i
SMILES	Tg IFNy HTS
c1ccc(CCNc2nnns2)cc1	-97.3
CCC(C)Nc1cnc2c(c1)c(NC(C)=O)c(C(=O)OC)n2CC1CCCO1 (stereo unspecified)	i
Cc1nc(OCC(=O)NCc2ccccc2)c2ccccc2n1	i
O=C1CSC(=O)N1CCN1C(=O)CSC1=O	i
CCc1cnc(N2[C@H](C#N)[C@@H](c3ccc(C#Cc4ccccc4F)cc3)[C@H]2CO)s1	-74.6
Clc1ccccc1CSc1nc(NCc2ccccc2)c2ccccc2n1	i
CC(=O)N1CCC(OCc2ccccc2)CC1	i
CC(C)OC(=O)c1cn(Cc2c(F)cccc2F)c2sc(-c3ccc(NC(=O)C(C)C)cc3)c(CN(C)Cc3ccccc3)c2c1=O	-79.9
COc1ccc(-c2cc(-c3ccccc3)nc(N)c2C#N)cc1OC	i
CC(C)(Cc1ccc2ccccc2c1)NC[C@@H](O)COc1cccc(Cl)c1C#N	-72
COc1ccc(C(=O)N2CC[C@@H](c3ccc(F)cc3)[C@H](O)C2)c(O)c1	i
COc1ccccc1N1CCN(Cc2nc(-c3ccc(Br)cc3)cs2)CC1	-72
Cc1onc(-c2c(Cl)cccc2Cl)c1-c1nnc(NC(=O)c2ccco2)s1	i
Cc1nn(C)cc1S(=O)(=O)Nc1cccc(-c2ccc(F)cc2)c1	i
O=C1Cc2cc(-c3cccc(-n4cccn4)c3)ccc2N1	-93
C[C@@H]1CCCCO[C@@H](CN(C)Cc2ccncc2)[C@H](C)CN([C@@H](C)CO)C(=O)c2cc(NC(=O)Cc3ccccc3)ccc2O1	i
CCOCC1CC2(COCCN2C(=O)c2ccoc2)CO1 (stereo unspecified)	i
N#Cc1ccc(OCc2ccc(C(F)(F)F)cc2)cc1	-81
COc1ccc(Cl)cc1NC(=O)c1c(O)c2cccnc2n(-c2cccc(F)c2)c1=O	i
O=C(N/N=C\c1cc([N+](=O)[O-])ccc1N1CCOCC1)c1ccccn1	i
Fc1cnc(N2CCCC3(CC(Oc4cccnc4)CO3)C2)nc1 (stereo unspecified)	i
CC[C@@H](C(=O)C(C)[C@@H](O)[C@H](C)CCc1ccc(C)c(O)c1C(=O)O)C1OC(CC)(C2CC[C@](O)(CC)[C@H](C)O2)C[C@@H]1C (stereo partly specified)	-74
COc1ccc(S(=O)(=O)Nc2ccc3c(c2)C(=O)N([C@@H](C)CO)C[C@@H](C)[C@H](CN(C)S(=O)(=O)c2ccc(Cl)cc2)OCCCC[C@H](C)O3)cc1	-102
COc1nccnc1-c1c[nH]c2ccc(C)cc12	i
CCCn1c(=O)cc(N2CCN(C(=O)CC)CC2)c2cc(C)ccc21	-76.2
SMILES	Tg IFNy HTS
CCOc1ccc(-c2nc(CN3CCN(Cc4cc(=O)oc5ccc(CC)cc45)CC3)c(C)o2)cc1	i
CN(CC(=O)NC1CCCCCCC1)Cc1nc(-c2cccnc2)no1	i
CNC(=O)CC1CC2(CCN(C(=O)COc3ccccc3)CC2)Oc2ccccc21 (stereo unspecified)	i
COc1cccc(CNc2n[nH]c3nc(C)cc(C)c23)c1O	i
Nc1c2c(nc3ccccc13)CCCC2	i
Brc1c(NC2=NCCN2)ccc2nccnc12	i
